Results published in PubChem BioAssay (EPA / NIEHS).
Calls of active or inactive are those of the source. Rule for the calls: active = hit-call score of the fitted dose curve at least 0.9, where 1 is the maximum; inactive = score below 0.9.

Columns and labels:
[1] = APR_HepG2_CellCycleArrest_24hr: Apredica 24-hour HepG2 Assay for Cell Cycle Arrest (AID 2282905); conditions: imaging, actives raise or lower the signal;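 note: cell cycle arrest scored as ratio of 2N to 4N nuclear DNA content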
Method in brief: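 Cell cycle arrest is scored from nuclear DNA content measured by high-content imaging of Hoechst 33342-stained HepG2 cells following 24-hour treatment at ten concentrations up to 200 uM, with DMSO as baseline.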

[2] = APR_HepG2_CellLoss_24hr: Apredica 24-hour HepG2 Assay for Cell Loss (AID 2282908); conditions: high-content imaging;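 for AC50: fit in both directions so a hit may be cell loss or gain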
Method in brief: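 Cell number is quantified by fluorescence imaging of Hoechst 33342-stained nuclei following dosing at 0.39–200 uM in 0.5% DMSO. Curves are fitted in both directions from the DMSO baseline.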

[3] = APR_HepG2_MicrotubuleCSK_24hr: Apredica 24-hour HepG2 Assay for Microtubule CSK Stabilty (AID 2282909); conditions: HepG2 microtubule cytoskeleton imaging, actives raise or lower the signal
Method in brief: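 Steps: dose HepG2 for 24 h (0.39–200 uM, 0.5% DMSO); fix 30 min in 3.7% formaldehyde at room temperature; permeabilize; stain alpha-tubulin 60 min; image microtubule cytoskeleton at 20x. Signal change fitted in both directions relative to DMSO.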

[4] = APR_HepG2_MitoticArrest_24hr: Apredica 24-hour HepG2 Assay for Mitotic Arrest (AID 2282910); conditions: high-content imaging, actives raise or lower the signal
Method in brief: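 Compounds are dosed onto HepG2 cells across ten concentrations up to 200 uM for 24 hr. Cells are then fixed in 3.7% formaldehyde, permeabilised, and labelled for phospho-histone H3 and nuclei; images are scored by cell cycle analysis and fitted bidirectionally relative to DMSO.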

[5] = APR_HepG2_MitoMembPot_24hr: Apredica 24-hour HepG2 Assay for Mitochondrial Membrane Potential (AID 2282911); conditions: imaging, actives raise or lower the signal
Method in brief: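 HepG2, 24 hr dosing, 10 concentrations 0.39–200 uM, 0.5% DMSO final. Live-cell MitoTracker Red CMXRos 250 nM 30 min, then 3.7% formaldehyde fix. HCS fluorescence imaging, 20x; bidirectional fit vs DMSO baseline.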

[6] = APR_HepG2_MitoMass_24hr: Apredica 24-hour HepG2 Assay for Mitochondrial Mass (AID 2282912); conditions: high-content imaging, actives raise or lower the signal
Method in brief: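 The liver line HepG2 was dosed in duplicate across a 0.39–200 uM series, with final DMSO held at 0.5% v/v, and harvested at 24 hr. High-content imaging measured mitochondrial dye staining.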

[7] = APR_HepG2_p53Act_24hr: Apredica 24-hour HepG2 Assay for p53 Activation (AID 2282913); conditions: high-content imaging, actives raise or lower the signal;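 note: p53 protein immunofluorescence averaged per cell in HepG2 with Hoechst nuclei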
Method in brief: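 Read-out: Cy5 immunofluorescence for p53 in fixed, permeabilized HepG2, imaged by HCS with Hoechst-defined nuclei. Dosing was 24 hr at 0.39–200 uM in 0.5% DMSO. Curves were fitted bidirectionally relative to DMSO.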

[8] = APR_HepG2_CellCycleArrest_72hr: Apredica 72-hour HepG2 Assay for Cell Cycle Arrest (AID 2282914); conditions: high-content imaging, actives raise or lower the signal
Method in brief: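 HepG2, 72 hr exposure, 10-point 0.39–200 uM, duplicate, 0.5% DMSO final. Fix 3.7% formaldehyde 30 min RT, Triton X-100 0.5%, Hoechst 33342 2 ug/mL. ArrayScan 20x, six fields/well; DNA content per nucleus; bidirectional fit vs DMSO.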

[9] = APR_HepG2_CellLoss_72hr: Apredica 72-hour HepG2 Assay for Cell Loss (AID 2282915); conditions: high-content imaging
Method in brief: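 Cell number comes from Hoechst 33342-labelled nuclei, imaged at 20x after 3.7% formaldehyde fixation. Dosing was 0.39–200 uM, ten concentrations in duplicate, 0.5% DMSO final, for 72 h. Bidirectional fit relative to DMSO baseline.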

[10] = APR_HepG2_NuclearSize_24hr: Apredica 24-hour HepG2 Assay for Nuclear Size (AID 2282907); conditions: high-content imaging, actives raise or lower the signal
Method in brief: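 Compounds in DMSO (final 0.5%) were added to human HepG2 hepatoma cells at ten concentrations up to 200 uM for 24 hr. Fixed nuclei were stained with Hoechst 33342, and nuclear diameter was quantified from automated images.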

Measured: AC50

COC(=O)CCCC(=O)OC
not listed: [10]
inactive: all other assays above

NC1CCCCC1
not listed: [2] | [7]
inactive: all other assays above

O=C(O)c1cccnc1
not listed: [2] | [7]
inactive: all other assays above

CCc1cc(C2=C(C(=O)O)N(c3ccccc3C(F)(F)F)S(=O)(=O)c3ccccc32)cc2c1OCO2
active: [9] 95.5 µM
not listed: [10]
inactive: all other assays above

CC(C)c1cccc(C(C)C)c1NC(=O)NS(=O)(=O)c1cc(C(C)(C)O)co1
not listed: [10]
inactive: all other assays above

CSc1ccc(Oc2ccc(S(N)(=O)=O)cc2CN(C)C)cc1C
active: [4] 88.9 µM | [5] 100 µM | [6] 100 µM | [9] 108 µM
inactive: [1] | [10] | [3] | [8]

CC(COCC(C)OC(=O)c1ccccc1)OC(=O)c1ccccc1 (centres undefined)
not listed: [2] | [7]
inactive: all other assays above

CC(=O)OC1CC(C)OC(C)O1 (centres undefined)
not listed: [2] | [7]
inactive: all other assays above

COC(=O)CCC(=O)OC
not listed: [10]
inactive: all other assays above

CCCCCCCCCCCCCCCCO
not listed: [2] | [7]
inactive: all other assays above

CCCCCCCCCC[N+](C)(C)[O-]
active: [9] 140 µM
not listed: [2]
inactive: all other assays above

CCCCc1nc2cccnc2n1Cc1ccc(-c2ccccc2-c2nnn[nH]2)cc1
inactive: [1] | [4] | [8]
active: [10] 51 µM | [3] 35.7 µM | [5] 23.1 µM | [6] 28.1 µM | [7] 31.1 µM | [9] 65.2 µM

C=CCCCCCCCCCCCC
active: [1] 69.9 µM | [2] 52.7 µM | [7] 99.4 µM | [9] 87.6 µM
not listed: [10]
inactive: all other assays above

CCC(C)N(C)C(=O)c1cc2ccccc2c(-c2ccccc2Cl)n1 (centres undefined)
active: [2] 64.9 µM | [4] 66.8 µM | [6] 82.4 µM | [7] 66.9 µM | [9] 73.1 µM
inactive: [1] | [3] | [5] | [8]

CC(C)(C)c1ccccc1
not listed: [10]
inactive: all other assays above

CC1(C)C(=O)NC(=O)N1CO
active: [2] 108 µM | [9] 120 µM
not listed: [10]
inactive: all other assays above

O=C1O[C@H]([C@H](O)CO)C(O)=C1O
not listed: [10]
inactive: all other assays above

O=C1c2c(O)cccc2Cc2cccc(O)c21
active: [5] 11.1 µM
not listed: [2] | [10]
inactive: all other assays above

C/C=C/C=C/C(=O)O
active: [8] 71.5 µM | [9] 83.7 µM
not listed: [7] | [10]
inactive: all other assays above

CC(C)OC(=O)C(C)(C)Oc1ccc(C(=O)c2ccc(Cl)cc2)cc1
active: [8] 100 µM | [9] 103 µM
not listed: [7] | [10]
inactive: all other assays above

CN(C)C(=O)NC1(c2ccccc2)CCN(CCC[C@]2(c3ccc(Cl)c(Cl)c3)CCCN(C(=O)c3ccccc3)C2)CC1
active: [1] 24.7 µM | [3] 8.32 µM | [4] 16.3 µM | [6] 15.4 µM | [7] 14.8 µM | [9] 16 µM
inactive: [5] | [8]

Cc1cn([C@H]2C=C[C@@H](CO)O2)c(=O)[nH]c1=O
not listed: [2] | [7] | [10]
inactive: all other assays above

O=C(O)CC(O)(CC(=O)O)C(=O)O
not listed: [2] | [10]
inactive: all other assays above
